From ChEMBL document CHEMBL2218924, “A broad activity screen in support of a chemogenomic map for kinase signalling research and drug discovery” (Biochem J, 2013)

Legend:
[1] = molecular target: T1, Dual specificity mitogen-activated protein kinase kinase 6 (Homo sapiens) (UniProt P52564); settings: at 1 µM
T1 sequence (whole entry): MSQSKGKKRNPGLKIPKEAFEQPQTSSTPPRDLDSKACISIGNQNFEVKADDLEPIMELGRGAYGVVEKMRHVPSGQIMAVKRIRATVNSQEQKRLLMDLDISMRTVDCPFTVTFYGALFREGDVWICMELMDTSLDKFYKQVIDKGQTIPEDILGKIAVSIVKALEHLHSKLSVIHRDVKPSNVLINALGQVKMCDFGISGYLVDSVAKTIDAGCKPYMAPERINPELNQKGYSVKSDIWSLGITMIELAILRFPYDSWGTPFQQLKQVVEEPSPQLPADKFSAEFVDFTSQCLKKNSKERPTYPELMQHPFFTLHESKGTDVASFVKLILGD

[2] = molecular target: T1, Dual specificity mitogen-activated protein kinase kinase 6 (Homo sapiens); settings: at 10 µM
[3] = molecular target: T2, Dual specificity mitogen-activated protein kinase kinase 7 (Homo sapiens) (UniProt O14733); settings: at 1 µM
T2 sequence (whole entry): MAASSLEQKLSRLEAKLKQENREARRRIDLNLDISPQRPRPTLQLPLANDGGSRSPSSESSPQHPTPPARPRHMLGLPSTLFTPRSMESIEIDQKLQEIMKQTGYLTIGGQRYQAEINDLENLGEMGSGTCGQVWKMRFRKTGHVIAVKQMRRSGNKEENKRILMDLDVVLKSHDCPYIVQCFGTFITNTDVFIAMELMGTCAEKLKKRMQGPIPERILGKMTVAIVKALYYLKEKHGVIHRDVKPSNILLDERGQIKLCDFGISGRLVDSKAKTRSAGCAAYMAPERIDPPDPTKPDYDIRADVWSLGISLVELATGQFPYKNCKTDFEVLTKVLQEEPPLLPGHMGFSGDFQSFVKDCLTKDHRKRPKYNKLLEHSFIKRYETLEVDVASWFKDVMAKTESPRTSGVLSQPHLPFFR

[4] = molecular target: T2, Dual specificity mitogen-activated protein kinase kinase 7 (Homo sapiens); settings: at 10 µM
[5] = molecular target: Mitogen-activated protein kinase kinase kinase 9 (Homo sapiens) (UniProt P80192); settings: at 1 µM
Sequence of Mitogen-activated protein kinase kinase kinase 9 (Homo sapiens) (P80192 whole entry, looked up): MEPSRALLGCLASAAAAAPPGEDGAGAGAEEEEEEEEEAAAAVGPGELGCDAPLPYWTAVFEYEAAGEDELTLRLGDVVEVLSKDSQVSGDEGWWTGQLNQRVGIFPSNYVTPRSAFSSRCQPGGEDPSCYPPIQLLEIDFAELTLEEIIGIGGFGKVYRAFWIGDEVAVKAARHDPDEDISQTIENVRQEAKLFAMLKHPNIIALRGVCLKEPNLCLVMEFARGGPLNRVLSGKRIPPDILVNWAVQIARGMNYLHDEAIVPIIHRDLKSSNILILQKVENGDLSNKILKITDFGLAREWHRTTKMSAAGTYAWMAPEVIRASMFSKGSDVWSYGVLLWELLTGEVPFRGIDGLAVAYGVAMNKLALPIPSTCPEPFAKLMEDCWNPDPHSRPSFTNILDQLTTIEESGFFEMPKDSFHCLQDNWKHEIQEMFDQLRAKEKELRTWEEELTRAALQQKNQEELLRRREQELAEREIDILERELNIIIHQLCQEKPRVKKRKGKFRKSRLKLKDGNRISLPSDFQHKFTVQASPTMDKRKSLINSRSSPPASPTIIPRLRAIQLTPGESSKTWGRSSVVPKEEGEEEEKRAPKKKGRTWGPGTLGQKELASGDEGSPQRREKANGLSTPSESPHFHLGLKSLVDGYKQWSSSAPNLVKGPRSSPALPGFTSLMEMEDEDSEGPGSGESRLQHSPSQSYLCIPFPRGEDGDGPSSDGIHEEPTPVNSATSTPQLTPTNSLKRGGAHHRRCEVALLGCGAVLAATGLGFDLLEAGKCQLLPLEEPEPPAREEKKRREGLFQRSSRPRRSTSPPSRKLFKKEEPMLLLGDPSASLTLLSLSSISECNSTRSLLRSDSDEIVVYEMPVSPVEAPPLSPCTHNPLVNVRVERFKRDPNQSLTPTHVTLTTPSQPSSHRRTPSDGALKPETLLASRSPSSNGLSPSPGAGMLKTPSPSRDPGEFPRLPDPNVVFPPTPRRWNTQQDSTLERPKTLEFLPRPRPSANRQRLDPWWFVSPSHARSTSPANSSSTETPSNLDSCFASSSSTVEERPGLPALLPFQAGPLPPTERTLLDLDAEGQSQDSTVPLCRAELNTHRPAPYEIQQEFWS

[6] = molecular target: Mitogen-activated protein kinase kinase kinase 9 (Homo sapiens) (UniProt P80192); settings: at 10 µM
[7] = molecular target: Serine/threonine-protein kinase MRCK alpha (Homo sapiens) (UniProt Q5VT25); settings: at 1 µM
Sequence of Serine/threonine-protein kinase MRCK alpha (Homo sapiens) (Q5VT25 whole entry): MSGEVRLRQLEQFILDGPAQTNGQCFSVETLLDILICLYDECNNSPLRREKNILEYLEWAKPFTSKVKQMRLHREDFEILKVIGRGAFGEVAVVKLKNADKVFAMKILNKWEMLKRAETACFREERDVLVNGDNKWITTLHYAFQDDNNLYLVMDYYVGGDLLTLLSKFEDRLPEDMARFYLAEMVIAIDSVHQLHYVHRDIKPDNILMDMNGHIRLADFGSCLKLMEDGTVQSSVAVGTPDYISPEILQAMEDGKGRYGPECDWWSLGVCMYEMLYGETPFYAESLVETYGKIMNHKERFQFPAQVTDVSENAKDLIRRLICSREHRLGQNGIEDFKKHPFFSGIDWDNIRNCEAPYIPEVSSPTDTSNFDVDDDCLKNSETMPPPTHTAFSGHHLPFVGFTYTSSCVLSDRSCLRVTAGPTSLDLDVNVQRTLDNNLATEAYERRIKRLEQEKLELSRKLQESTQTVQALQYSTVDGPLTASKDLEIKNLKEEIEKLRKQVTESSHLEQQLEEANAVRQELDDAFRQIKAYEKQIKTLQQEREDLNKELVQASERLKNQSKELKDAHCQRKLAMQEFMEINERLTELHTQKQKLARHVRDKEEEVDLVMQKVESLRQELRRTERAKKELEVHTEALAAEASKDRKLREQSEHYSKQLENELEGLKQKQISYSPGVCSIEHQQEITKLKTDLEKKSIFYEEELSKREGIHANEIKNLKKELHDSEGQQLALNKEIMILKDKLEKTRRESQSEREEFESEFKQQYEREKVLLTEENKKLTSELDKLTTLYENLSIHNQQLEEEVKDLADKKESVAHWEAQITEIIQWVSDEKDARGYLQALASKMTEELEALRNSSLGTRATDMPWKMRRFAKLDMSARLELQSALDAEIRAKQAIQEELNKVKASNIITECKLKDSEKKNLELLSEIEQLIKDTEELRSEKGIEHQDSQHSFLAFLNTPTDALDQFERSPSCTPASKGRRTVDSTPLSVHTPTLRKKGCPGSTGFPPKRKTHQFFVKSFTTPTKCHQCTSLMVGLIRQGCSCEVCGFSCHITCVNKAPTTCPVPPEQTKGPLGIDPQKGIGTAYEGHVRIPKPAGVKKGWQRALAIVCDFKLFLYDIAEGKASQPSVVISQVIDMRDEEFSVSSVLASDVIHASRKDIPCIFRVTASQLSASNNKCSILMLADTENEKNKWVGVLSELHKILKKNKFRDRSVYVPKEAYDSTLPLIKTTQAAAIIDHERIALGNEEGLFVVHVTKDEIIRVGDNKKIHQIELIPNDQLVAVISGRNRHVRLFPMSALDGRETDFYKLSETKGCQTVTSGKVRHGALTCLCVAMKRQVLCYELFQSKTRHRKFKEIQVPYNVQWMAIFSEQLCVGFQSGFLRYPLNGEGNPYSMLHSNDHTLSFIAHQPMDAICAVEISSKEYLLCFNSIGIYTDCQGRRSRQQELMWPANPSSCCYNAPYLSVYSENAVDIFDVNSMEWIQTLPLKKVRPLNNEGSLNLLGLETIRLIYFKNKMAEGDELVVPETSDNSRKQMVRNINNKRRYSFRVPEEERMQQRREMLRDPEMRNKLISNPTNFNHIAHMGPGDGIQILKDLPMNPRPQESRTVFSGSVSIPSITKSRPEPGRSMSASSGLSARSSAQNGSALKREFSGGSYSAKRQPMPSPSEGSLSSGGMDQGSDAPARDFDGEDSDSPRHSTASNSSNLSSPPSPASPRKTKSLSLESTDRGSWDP

[8] = molecular target: Serine/threonine-protein kinase MRCK alpha (Homo sapiens) (UniProt Q5VT25); settings: at 10 µM
[9] = molecular target: Myosin light chain kinase, smooth muscle (Homo sapiens) (UniProt Q15746); settings: at 1 µM
Sequence of Myosin light chain kinase, smooth muscle (Homo sapiens) (Q15746 whole entry): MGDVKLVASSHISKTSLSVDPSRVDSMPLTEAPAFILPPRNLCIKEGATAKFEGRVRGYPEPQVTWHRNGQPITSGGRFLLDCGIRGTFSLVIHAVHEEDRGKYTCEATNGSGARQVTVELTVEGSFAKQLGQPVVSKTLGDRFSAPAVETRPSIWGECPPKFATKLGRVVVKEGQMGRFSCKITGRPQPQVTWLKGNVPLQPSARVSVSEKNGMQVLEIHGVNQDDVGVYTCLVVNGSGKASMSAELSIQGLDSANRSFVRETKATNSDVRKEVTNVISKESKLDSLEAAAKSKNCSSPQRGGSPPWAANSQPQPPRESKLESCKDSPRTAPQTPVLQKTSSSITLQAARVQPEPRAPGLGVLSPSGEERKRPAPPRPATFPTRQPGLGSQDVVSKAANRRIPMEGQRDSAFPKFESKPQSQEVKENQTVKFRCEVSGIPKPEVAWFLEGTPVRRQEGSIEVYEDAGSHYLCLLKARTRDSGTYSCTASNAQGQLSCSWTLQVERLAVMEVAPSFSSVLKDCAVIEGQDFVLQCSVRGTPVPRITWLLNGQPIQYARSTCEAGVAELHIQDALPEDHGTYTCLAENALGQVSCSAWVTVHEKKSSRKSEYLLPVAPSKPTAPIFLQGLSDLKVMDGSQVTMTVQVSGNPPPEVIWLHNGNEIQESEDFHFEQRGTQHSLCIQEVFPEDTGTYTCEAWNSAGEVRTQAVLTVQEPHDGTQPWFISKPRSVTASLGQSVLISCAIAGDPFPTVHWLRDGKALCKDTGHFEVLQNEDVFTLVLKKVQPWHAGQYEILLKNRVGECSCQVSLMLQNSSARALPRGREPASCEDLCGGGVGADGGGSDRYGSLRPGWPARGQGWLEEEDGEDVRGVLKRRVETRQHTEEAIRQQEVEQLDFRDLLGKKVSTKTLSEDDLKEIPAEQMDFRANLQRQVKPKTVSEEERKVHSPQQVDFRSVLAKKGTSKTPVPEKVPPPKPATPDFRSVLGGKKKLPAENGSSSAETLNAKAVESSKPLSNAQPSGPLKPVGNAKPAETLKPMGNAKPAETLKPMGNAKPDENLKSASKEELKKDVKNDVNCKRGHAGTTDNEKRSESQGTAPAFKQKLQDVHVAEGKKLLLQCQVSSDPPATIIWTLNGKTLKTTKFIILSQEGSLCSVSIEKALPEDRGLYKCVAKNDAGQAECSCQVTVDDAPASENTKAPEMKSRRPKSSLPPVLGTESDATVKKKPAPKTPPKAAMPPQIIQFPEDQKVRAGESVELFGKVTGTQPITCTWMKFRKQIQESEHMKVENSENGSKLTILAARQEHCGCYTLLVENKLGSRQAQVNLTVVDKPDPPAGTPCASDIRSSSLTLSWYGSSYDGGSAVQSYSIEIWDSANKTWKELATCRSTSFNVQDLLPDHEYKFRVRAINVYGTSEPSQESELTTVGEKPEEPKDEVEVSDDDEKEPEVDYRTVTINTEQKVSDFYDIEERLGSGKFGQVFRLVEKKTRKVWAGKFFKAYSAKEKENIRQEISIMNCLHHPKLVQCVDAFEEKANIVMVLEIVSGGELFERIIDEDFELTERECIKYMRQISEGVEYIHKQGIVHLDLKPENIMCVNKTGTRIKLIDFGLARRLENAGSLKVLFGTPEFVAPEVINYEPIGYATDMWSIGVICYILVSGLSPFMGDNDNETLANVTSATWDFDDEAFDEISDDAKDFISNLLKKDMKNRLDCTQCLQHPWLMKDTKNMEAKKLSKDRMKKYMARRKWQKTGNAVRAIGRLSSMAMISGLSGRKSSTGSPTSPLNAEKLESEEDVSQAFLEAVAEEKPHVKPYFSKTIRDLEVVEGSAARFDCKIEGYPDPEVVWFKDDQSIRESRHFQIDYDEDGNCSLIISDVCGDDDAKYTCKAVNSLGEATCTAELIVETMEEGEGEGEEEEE

[10] = molecular target: Myosin light chain kinase, smooth muscle (Homo sapiens) (UniProt Q15746); settings: at 10 µM

## CCN(CC)C(=O)c1ccc(Nc2nc(OCC3CCCCC3)c3nc[nH]c3n2)cc1
[1]
  residual activity: 75%
[2]
  residual activity: 41%
[3]
  residual activity: 56%
[4]
  residual activity: 16%
[5]
  residual activity: 2%
[6]
  residual activity: 1%
[7]
  residual activity: 99%
[8]
  residual activity: 73%

## COc1cc2ncc(-c3ccccc3)nc2cc1OC
[1]
  residual activity: 92%
[2]
  residual activity: 92%
[3]
  residual activity: 90%
[4]
  residual activity: 90%
[9]
  residual activity: 78%
[10]
  residual activity: 86%
[5]
  residual activity: 94%
[6]
  residual activity: 60%
[8]
  residual activity: 93%

## Cn1cc(/C=C2\C(=O)Nc3ccc(S(N)(=O)=O)cc32)c2ccccc21
[1]
  residual activity: 69%
[2]
  residual activity: 85%
[3]
  residual activity: 89%
[4]
  residual activity: 59%
[9]
  residual activity: 63%
[10]
  residual activity: 82%
[5]
  residual activity: 6%
[6]
  residual activity: 3%
[7]
  residual activity: 103%
[8]
  residual activity: 89%

## COc1ccc(C(=O)Nc2sc3c(c2C(N)=O)CCCC3)cc1OC
[1]
  residual activity: 80%
[2]
  residual activity: 120%
[3]
  residual activity: 90%
[4]
  residual activity: 73%
[9]
  residual activity: 80%
[10]
  residual activity: 66%
[5]
  residual activity: 90%
[6]
  residual activity: 96%
[7]
  residual activity: 92%
[8]
  residual activity: 85%

## Cn1cnc2cc3c(Nc4cccc(Br)c4)ncnc3cc21
[1]
  residual activity: 83%
[2]
  residual activity: 74%
[3]
  residual activity: 96%
[4]
  residual activity: 74%
[9]
  residual activity: 74%
[10]
  residual activity: 94%
[5]
  residual activity: 64%
[6]
  residual activity: 40%
[7]
  residual activity: 105%
[8]
  residual activity: 87%

## CC#CC(=O)Nc1cc2c(Nc3ccc(F)c(Cl)c3)ncnc2cn1
[1]
  residual activity: 77%
[2]
  residual activity: 140%
[3]
  residual activity: 97%
[4]
  residual activity: 90%
[9]
  residual activity: 73%
[10]
  residual activity: 110%
[5]
  residual activity: 98%
[6]
  residual activity: 100%
[7]
  residual activity: 98%
[8]
  residual activity: 87%

## Cn1nc2c3c(cccc31)C(=O)c1ccccc1-2
[2]
  residual activity: 70%
[3]
  residual activity: 84%
[4]
  residual activity: 53%
[9]
  residual activity: 65%
[10]
  residual activity: 49%
[5]
  residual activity: 74%
[6]
  residual activity: 28%
[7]
  residual activity: 108%
[8]
  residual activity: 99%

## Nc1ccc2ncnc(NCCc3ccc(Oc4ccccc4)cc3)c2c1
[1]
  residual activity: 90%
[2]
  residual activity: 82%
[3]
  residual activity: 73%
[4]
  residual activity: 96%
[9]
  residual activity: 104%
[10]
  residual activity: 64%
[6]
  residual activity: 80%
[7]
  residual activity: 131%
[8]
  residual activity: 124%

## Cc1cc(Nc2nc(-c3ccccc3)nc3ccccc23)n[nH]1
[1]
  residual activity: 101%
[2]
  residual activity: 71%
[3]
  residual activity: 72%
[4]
  residual activity: 58%
[9]
  residual activity: 55%
[10]
  residual activity: 9%
[5]
  residual activity: 4%
[6]
  residual activity: 1%
[7]
  residual activity: 122%
[8]
  residual activity: 110%

## Ic1cccc(CSc2nnc(-c3ccncc3)o2)c1
[1]
  residual activity: 100%
[2]
  residual activity: 77%
[3]
  residual activity: 70%
[4]
  residual activity: 94%
[9]
  residual activity: 84%
[10]
  residual activity: 68%
[5]
  residual activity: 90%
[6]
  residual activity: 88%
[7]
  residual activity: 123%
[8]
  residual activity: 87%

## O=C(Nc1cccc(Nc2cc(Nc3cccc(C(F)(F)F)c3)ncn2)c1)C1CC1
[1]
  residual activity: 76%
[2]
  residual activity: 66%
[3]
  residual activity: 104%
[4]
  residual activity: 106%
[9]
  residual activity: 75%
[10]
  residual activity: 81%
[5]
  residual activity: 79%
[6]
  residual activity: 36%
[7]
  residual activity: 92%
[8]
  residual activity: 115%

## O=C1c2ccccc2-[n+]2ccc3c([nH]c4ccccc43)c21
[1]
  residual activity: 109%
[2]
  residual activity: 92%
[3]
  residual activity: 91%
[4]
  residual activity: 97%
[9]
  residual activity: 95%
[10]
  residual activity: 79%
[5]
  residual activity: 91%
[6]
  residual activity: 83%
[7]
  residual activity: 100%
[8]
  residual activity: 86%

## Cc1cncc2cccc(S(=O)(=O)N3CCCN(C(=O)CN)C[C@H]3C)c12
[3]
  residual activity: 82%
[9]
  residual activity: 94%
[10]
  residual activity: 99%
[5]
  residual activity: 86%
[6]
  residual activity: 62%
[7]
  residual activity: 98%
[8]
  residual activity: 99%

## CC(C)n1cnc2c(NCc3ccccc3)nc(NCCCO)nc21
[1]
  residual activity: 94%
[2]
  residual activity: 74%
[3]
  residual activity: 91%
[4]
  residual activity: 75%
[9]
  residual activity: 93%
[10]
  residual activity: 74%
[5]
  residual activity: 97%
[6]
  residual activity: 73%
[7]
  residual activity: 86%
[8]
  residual activity: 83%

## Cc1nc2cc3nc(-c4cccs4)cnc3cc2n1C
[1]
  residual activity: 75%
[2]
  residual activity: 149%
[3]
  residual activity: 109%
[4]
  residual activity: 110%
[9]
  residual activity: 82%
[10]
  residual activity: 105%
[5]
  residual activity: 86%
[6]
  residual activity: 44%
[7]
  residual activity: 116%
[8]
  residual activity: 102%

## CC[n+]1c(/C=C/N(C)c2ccccc2)n(-c2ccccc2)c2ccc(-c3nc4ccccc4s3)cc21
[1]
  residual activity: 80%
[2]
  residual activity: 133%
[3]
  residual activity: 108%
[4]
  residual activity: 107%
[9]
  residual activity: 80%
[10]
  residual activity: 34%
[5]
  residual activity: 105%
[6]
  residual activity: 103%
[7]
  residual activity: 99%
[8]
  residual activity: 122%

## O=C(O)c1ccc2c3c1cccc3c(=O)n1c3ccccc3nc21
[1]
  residual activity: 92%
[2]
  residual activity: 64%
[3]
  residual activity: 87%
[4]
  residual activity: 46%
[9]
  residual activity: 88%
[10]
  residual activity: 35%
[5]
  residual activity: 33%
[6]
  residual activity: 5%
[7]
  residual activity: 107%
[8]
  residual activity: 115%

## N#CCCc1ccc2c(c1)-c1[nH]c3ccc([N+](=O)[O-])cc3c1CC(=O)N2
[5]
  residual activity: 7%
[6]
  residual activity: 2%
[7]
  residual activity: 35%
[8]
  residual activity: 19%

## O=C1NC(=O)/C(=C/c2ccc3c(c2)OC(F)(F)O3)S1
[1]
  residual activity: 72%
[2]
  residual activity: 93%
[3]
  residual activity: 96%
[4]
  residual activity: 99%
[9]
  residual activity: 77%
[10]
  residual activity: 72%
[5]
  residual activity: 96%
[6]
  residual activity: 99%
[7]
  residual activity: 112%
[8]
  residual activity: 104%

## N#CC(C#N)=C(N)/C(C#N)=C/c1ccc(O)cc1
[1]
  residual activity: 91%
[2]
  residual activity: 99%
[3]
  residual activity: 94%
[9]
  residual activity: 68%
[10]
  residual activity: 85%
[5]
  residual activity: 99%
[6]
  residual activity: 97%
[7]
  residual activity: 90%
[8]
  residual activity: 76%

## O=C1Nc2ccc(Br)cc2/C1=C\c1cc2c([nH]1)CCCC2
[1]
  residual activity: 76%
[2]
  residual activity: 84%
[9]
  residual activity: 83%
[10]
  residual activity: 84%
[5]
  residual activity: 63%
[6]
  residual activity: 49%
[7]
  residual activity: 108%
[8]
  residual activity: 110%

## CC(=O)O/N=C1\C(=C2\C(=O)Nc3cc(Br)ccc32)Nc2ccccc21
[1]
  residual activity: 96%
[2]
  residual activity: 76%
[3]
  residual activity: 83%
[4]
  residual activity: 105%
[9]
  residual activity: 90%
[10]
  residual activity: 71%
[5]
  residual activity: 55%
[6]
  residual activity: 16%
[7]
  residual activity: 93%
[8]
  residual activity: 101%

## O=C(Nc1cccc(Nc2nccc(Nc3cccc(C(F)(F)F)c3)n2)c1)C1CC1
[1]
  residual activity: 76%
[2]
  residual activity: 51%
[3]
  residual activity: 85%
[4]
  residual activity: 87%
[9]
  residual activity: 54%
[10]
  residual activity: 66%
[5]
  residual activity: 82%
[6]
  residual activity: 29%
[7]
  residual activity: 117%
[8]
  residual activity: 130%

## Cc1ccc(NC2=CC(=O)c3sc(C)nc3C2=O)cc1
[2]
  residual activity: 104%
[3]
  residual activity: 74%
[4]
  residual activity: 101%
[9]
  residual activity: 101%
[10]
  residual activity: 82%
[5]
  residual activity: 98%
[6]
  residual activity: 90%
[7]
  residual activity: 95%
[8]
  residual activity: 91%

## COc1cc2ncnc(Nc3ccc(O)c(Br)c3)c2cc1OC
[1]
  residual activity: 88%
[2]
  residual activity: 27%
[3]
  residual activity: 119%
[4]
  residual activity: 94%
[9]
  residual activity: 71%
[10]
  residual activity: 37%
[5]
  residual activity: 45%
[6]
  residual activity: 11%
[7]
  residual activity: 82%
[8]
  residual activity: 84%

## COc1ccc(OC)c2c(=S)c3ccccc3[nH]c12
[1]
  residual activity: 112%
[2]
  residual activity: 96%
[3]
  residual activity: 81%
[4]
  residual activity: 90%
[9]
  residual activity: 132%
[10]
  residual activity: 71%
[6]
  residual activity: 89%
[7]
  residual activity: 119%
[8]
  residual activity: 93%

## O=[N+]([O-])c1ccc(-c2nc(-c3ccc(F)cc3)c(-c3ccncc3)[nH]2)cc1
[1]
  residual activity: 50%
[2]
  residual activity: 4%
[3]
  residual activity: 101%
[4]
  residual activity: 98%
[9]
  residual activity: 100%
[10]
  residual activity: 86%
[6]
  residual activity: 83%
[7]
  residual activity: 126%
[8]
  residual activity: 98%

## COc1cc2ncnc(Nc3ccc(NC(=O)c4ccccc4)cc3)c2cc1OC
[2]
  residual activity: 97%
[3]
  residual activity: 92%
[4]
  residual activity: 74%
[9]
  residual activity: 77%
[10]
  residual activity: 96%
[5]
  residual activity: 72%
[6]
  residual activity: 22%
[7]
  residual activity: 105%

## COc1cc2ncnc(Nc3ccc(Oc4ccccc4)cc3)c2cc1OC
[1]
  residual activity: 79%
[2]
  residual activity: 83%
[3]
  residual activity: 87%
[4]
  residual activity: 81%
[9]
  residual activity: 72%
[10]
  residual activity: 91%
[5]
  residual activity: 18%
[6]
  residual activity: 4%
[7]
  residual activity: 103%
[8]
  residual activity: 134%
